High-throughput results from PubChem BioAssay.
Hits are enriched below; roughly 3.5% of the tested compounds scored in any of these assays.
GPR151 activ = activators of human GPR151, primary screen, cell-based, PathHunter beta-arrestin, luminescence; activation, % at 11.2 µM; 650,000 compounds, 1% hits; PathHunter beta-arrestin GPR151 cells; AID 1508602, 2020; in the data active means activation above about 4.9%;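 further: 0% = median of compound wells and 100% = cells with positive control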
Target sequence (Q8TDV0 whole entry, looked up): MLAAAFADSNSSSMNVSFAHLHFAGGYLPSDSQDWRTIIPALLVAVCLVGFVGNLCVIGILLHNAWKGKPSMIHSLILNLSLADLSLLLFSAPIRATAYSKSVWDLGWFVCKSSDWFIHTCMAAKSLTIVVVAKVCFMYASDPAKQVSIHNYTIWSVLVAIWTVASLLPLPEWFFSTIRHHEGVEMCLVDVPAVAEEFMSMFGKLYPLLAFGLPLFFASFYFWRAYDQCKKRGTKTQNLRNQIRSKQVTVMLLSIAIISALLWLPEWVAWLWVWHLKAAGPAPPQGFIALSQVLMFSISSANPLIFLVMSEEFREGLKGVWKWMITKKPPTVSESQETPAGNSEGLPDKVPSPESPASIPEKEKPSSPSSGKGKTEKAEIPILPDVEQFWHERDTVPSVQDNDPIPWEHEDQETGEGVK
FBW7 act = FBW7 E3 ligase activators, primary screen, biochemical, AlphaScreen, human. F-box/WD repeat-containing protein 7 (Homo sapiens), Q969H0. AlphaScreen FBW7–phospho-cyclin E peptide binding, activator screen. normalized activity (activation), % at 26.1 µM. 650,000 compounds, 0.13% hits. AID 1259310, 2017; in the data active means normalized activity above about 1.9%;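 further: purified mutant Fbw7 with reduced substrate affinity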
TEAD-YAP block = TEAD-YAP interaction inhibition, primary screen, TEAD-YAP interaction inhibitor project, luminescence, HEK-TIYL cells; TEAD-Gal4/YAP UAS-luciferase luminescence; inhibition, % at 9.12 µM; 640,000 compounds, 1.4% hits; AID 1259422, 2018; in the data active means inhibition above about 32%;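 further: 0% = median of test compound wells and 100% = reference inhibitor wells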
MITF inh = MITF inhibitors, primary screen, biochemical, AlphaScreen, human | Microphthalmia-associated transcription factor (Homo sapiens), O75030 | 650,000 compounds, 0.91% hits | AID 1259374, 2018 | AlphaScreen MITF homodimerization, bead proximity signal | inhibition, % at 2.6 µM; in the data active means inhibition above about 50%;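 further: 0% = vehicle wells with protein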
GPR151 confirm = GPR151 activators, triplicate retest, confirmation, cell-based, PathHunter beta-arrestin, luminescence; GPR151 PathHunter beta-arrestin cells, 90 min; % of EA-reagent control over plate median; activation, % at 11.2 µM; shares compounds with GPR151 activ; 6,700 tested, under 10 active;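 active means mean percent activation across replicates above the confirmation screen cutoff of 4.91%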
GPR119 ag = GPR119 activators in beta-arrestin cells, counter-screen for GPR151 activator project, cell-based, PathHunter beta-arrestin, luminescence, triplicate; shares compounds with GPR151 activ; 90 min; 0 = compound-well median, 100 = enzyme-acceptor control; activation, % at 11.2 µM; 6,700 compounds, 0.3% hits; AID 1508611, 2020;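 active means mean percent activation in the counterscreen above 29.09%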;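 further: counterscreen on off-target GPR119 to flag nonselective hits from the GPR151 activator screen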
* = called active by the depositor; . = not tested or not shown.

SMILES	GPR151 activ	FBW7 act	TEAD-YAP block	MITF inh	GPR151 confirm	GPR119 ag
Cc1ccc(-n2c(C)cc(C=C3C(=O)NC(=O)NC3=O)c2C)cc1	8.6*	0	8	8	0	-5
COc1ccc(C(=O)NCCC(=O)NCc2ccc(C)cc2)cc1OC	-1	0	4	4	.	.
CC1CCC2(CC1)NC(=O)N(CC(=O)NC(=O)NCc1ccccc1)C2=O (stereo not drawn)	5.5*	0	1	17	0	-4
CC1(C)Cc2c(C#N)c(N3CCCC3)nc(-c3ccco3)c2CO1	12*	0	0	-4	1	4
CN(C)c1ncc(CN2CCN(CCc3ccccc3)C(CCO)C2)s1 (stereo not drawn)	9.8*	0	10	10	0	5
CCC(C)(C)NC(=O)CN(C(=O)CCC(=O)Nc1nccs1)c1cc(C)ccc1C	1	0	5	6	.	.
CC(C)N(CCNC(=O)c1cccc(-c2ccc(C(N)=O)cc2)c1)C(C)C	1	0	2	15	.	.
O=C(Nc1ccccc1F)C1CCN(C(=O)Cc2ccccc2)CC1	5.4*	0	1	3	-1	-12
COCC1CCCCN1Cc1c(C(=O)N2CCCN(C)CC2)nc2sccn12 (stereo not drawn)	15*	0	6	3	0	6
Nc1ccc(Oc2ccc(Br)cc2)cc1	11*	0	2	11	1	-5
O=C(COC(=O)c1ccc2c(c1)C1C=CCC1C(c1ccc(Cl)cc1)N2)c1ccc(-c2ccccc2)cc1 (stereo not drawn)	-1	0	-2	-11	.	.
COc1ccc(Oc2ncc(F)c(-c3cc(F)cc(N4CCOCC4)c3)n2)cc1	-2	1	2	5	.	.
COc1ccc(-c2noc(N(C)CC(=O)N3CCN(c4ccccc4OC)CC3)n2)cc1	6.5*	0	-6	2	0	-21
COc1ccc(C2/C(=C(/O)c3ccc(C)cc3)C(=O)C(=O)N2CCCN(C)C)cc1 (stereo not drawn)	-2	0	0	5	.	.
COc1cccc(OC)c1C(=O)Nc1ccc(Br)cn1	15*	0	-7	-11	-1	4
CC(C)NC(=O)c1ccc2c(=O)n(Cc3ccc(Cl)cc3)c(=S)[nH]c2c1	6.1*	0	-5	8	0	2
CCC(=O)N=c1sc2cc(Cl)ccc2n1CC	0	0	3	10	.	.
O=C(CCC(=O)Nc1ccc(Br)cc1)N/N=C/c1ccc(F)cc1	6.4*	0	10	11	0	-3
Cn1nnnc1SCC(=O)c1ccc(Cl)s1	-1	0	4	11	.	.
CCOC(=O)C1=C(C)N=c2s/c(=C\c3ccc(-c4ccccc4C(=O)O)o3)c(=O)n2C1c1ccccc1OC (stereo not drawn)	5.7*	0	10	12	2	5
COc1ccc(N2CCn3c(SCc4cccc(Cl)c4)nnc32)cc1	1	0	7	5	.	.
CC(C)n1c(-c2cccs2)nc2c(NCCCN3CCCC3=O)ncnc21	1	0	3	35	.	.
CC(=O)c1ccc(OCC(O)COc2ccc(C(C)=O)cc2)cc1	3	0	0	-3	.	.
Cn1nc([N+](=O)[O-])c2c(-c3nc4ccccc4n3C)c(N)n(CCc3ccccc3)c2c1=O	6.0*	0	7	1	-1	-11
O=C(Nc1ccc(Br)cn1)c1ccc(N2CCCCC2)c([N+](=O)[O-])c1	6.5*	0	-59	-4	2	9
c1ccc(CN2CCC(Nc3nc(Nc4ccc5ncccc5c4)nc4c3ncn4-c3ccsc3)CC2)cc1	5.5*	0	2	-5	0	-13
COC(=O)CCNC(=O)NC(CCC(C)C)c1c(-n2cccc2)sc2c1CCN(C)C2 (stereo not drawn)	2	0	-6	-3	.	.
